Compounds with a hit are over-represented: about 3.6% of the library has one in this group of screens.
VDR inhibitor – Inhibitors of the vitamin D receptor (VDR): qHTS | Vitamin D3 receptor (Homo sapiens), P11473 | VDR-SRC2-3 peptide fluorescence polarization, 2 h | Potency, µM, hits mostly inhibitors | hit rate 0.93% among 400,000 | AID 504847, 2011
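Fluorescence polarization assay of small-molecule disruption of VDR binding to coregulator peptide SRC2-3. Compounds and controls pin-transferred, then read after 2 h incubation at ambient room temperature.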
Rango complex inh – qHTS Assay for Inhibitors of Rango (Ran-regulated importin-beta cargo) - Importin beta complex formation | Importin subunit beta-1 (Homo sapiens), Q14974 | Rango CFP/YFP FRET sensor + importin beta, 45 min | Potency, µM (top dose mostly 92.2 µM) | hit rate 0.031% among 340,000; calls by dose curve; also: nearly all actives have a fitted effect of over 15% in size
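FRET biosensor Rango (snurportin 1 IBB between N-terminal EYFP and C-terminal Cerulean), 50 nM in PBS/1 mM DTT/0.02% Tween-20/0.1% BSA, preincubated 5 min RT with compound; 0.125 microM importin beta added, 45 min RT, CFP/YFP FRET ratio read.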
KAT2A inh – qHTS Assay for Inhibitors of GCN5L2; AID 504327, 2011; Potency, µM (top dose mostly 58.9 µM), actives largely listed as inhibitors; GCN5L2 HAT assay, ThioGlo1 CoA-SH fluorescence; hit rate 0.21% among 390,000; Histone acetyltransferase KAT2A (Homo sapiens), Q92830
Target sequence (Q92830 whole entry, looked up): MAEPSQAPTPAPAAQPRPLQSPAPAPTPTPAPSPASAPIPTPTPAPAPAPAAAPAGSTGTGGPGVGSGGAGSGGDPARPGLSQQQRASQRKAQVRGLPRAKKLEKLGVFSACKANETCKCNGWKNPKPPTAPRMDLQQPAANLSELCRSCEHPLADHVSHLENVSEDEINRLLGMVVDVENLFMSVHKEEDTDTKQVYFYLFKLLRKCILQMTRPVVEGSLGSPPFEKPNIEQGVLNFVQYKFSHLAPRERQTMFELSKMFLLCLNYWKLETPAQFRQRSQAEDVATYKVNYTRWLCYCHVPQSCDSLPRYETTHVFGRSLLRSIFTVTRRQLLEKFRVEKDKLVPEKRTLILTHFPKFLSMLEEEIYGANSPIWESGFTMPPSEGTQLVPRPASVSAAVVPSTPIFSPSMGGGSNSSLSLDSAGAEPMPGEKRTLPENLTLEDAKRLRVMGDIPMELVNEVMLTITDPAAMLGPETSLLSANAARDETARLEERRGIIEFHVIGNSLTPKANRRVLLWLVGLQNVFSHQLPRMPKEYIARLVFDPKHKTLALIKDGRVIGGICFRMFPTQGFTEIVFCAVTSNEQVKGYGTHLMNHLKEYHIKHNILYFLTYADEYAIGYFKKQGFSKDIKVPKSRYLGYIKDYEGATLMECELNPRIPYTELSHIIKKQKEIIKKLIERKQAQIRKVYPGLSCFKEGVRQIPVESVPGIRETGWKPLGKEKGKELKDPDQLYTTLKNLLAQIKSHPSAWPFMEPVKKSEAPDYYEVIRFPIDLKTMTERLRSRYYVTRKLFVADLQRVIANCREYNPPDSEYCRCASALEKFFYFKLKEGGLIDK
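qHTS, 1536-well. 20nM enzyme, pH 7.5 HEPES/EDTA/Tween-20 buffer; 15 min compound preinc., RT. Start: 75uM H3(1-25), 70uM AcCoA, 50uM ThioGlo1. Read Ex340/Em540 at t=0 (autofluorescence flag) and t=20 min.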
PI5P4Ka inh – qHTS for Inhibitors of phosphatidylinositol 5-phosphate 4-kinase (PI5P4K). Phosphatidylinositol 5-phosphate 4-kinase type-2 alpha (Homo sapiens), P48426. PI5P4Kalpha enzyme, ADP-Glo luminescence, 60 min; stronger effect = lower value. max response, %. hit rate 1.2% among 330,000. AID 652105, 2013; active = max response of -50% or lower; inconclusive = between -30% and -50%; inactive = -30% or higher; also: value at the top dose of about 77 µM
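Single end-point luminescence (ADP-Glo) quantified ADP from PI5P4Kalpha turnover; ATP 5 microM final, 1 h at RT, 0.1% CHAPS and 0.28 mM EGTA in HEPES pH 7.4.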
PLK1 PBD inh – qHTS for Inhibitors of PLK1-PDB (polo-like kinase 1 - polo-box domain): Primary Screen; Plk1 PBD binding of FITC phosphopeptide, fluorescence polarization; hit rate 2.8% among 360,000; Potency, µM, most hits filed as inhibitors; AID 720504, 2013; also: series mostly up to about 57 µM; nearly all actives have a fitted effect of over 65% in size
Rango dissoc inh – qHTS Assay for Inhibitors of RanGTP induced Rango (Ran-regulated importin-beta cargo) - Importin beta complex dissociation; AID 540253, 2011; hit rate 0.071% among 340,000; Biochemical FRET Rango-importin beta, RanGTP-induced dissociation; Snurportin-1 (Homo sapiens) + GTP-binding nuclear protein Ran (Homo sapiens) + Importin …; Potency, µM (highest dose often 46.1 µM); calls by dose curve; also: nearly all actives have a fitted effect of over 45% in size
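Quantitative HTS using a FRET biosensor: 0.1 uM Rango, 0.25 uM importin beta, 0.6 uM Ran, 2 mM GTP, 0.2 uM RCC1 final, PBS with DTT, Tween-20 and BSA. Post-read taken 45 min after Ran addition.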
A number is an active result; 0 = inactive; ? = inconclusive; - = not tested or not shown. Unless noted, calls follow the shape of the dose curve; as a rule, active = well fitted curve in the direction sought with a large enough effect; inconclusive = small, poorly fitted or top-dose-only effect, or another doubt; inactive = no such curve, though single readings can be large; an effect the other way counts as inactive or inconclusive.

SMILES | VDR inhibitor | Rango complex inh | KAT2A inh | PI5P4Ka inh | PLK1 PBD inh | Rango dissoc inh
O=C(O)CCS(=O)(=O)c1nc(-c2cccs2)cc(C(F)(F)F)n1 | ? | 0 | 0 | - | ? | 0
O=C(CCN1C(=O)C2C3CC(C(Br)C3Br)C2C1=O)OCC(=O)c1ccccc1 (stereo unspecified) | ? | 0 | 0 | 0 | 27µM | 0
CC(C)(C)C(=O)Nc1cc(-c2cccc(Br)c2)nn1-c1ccccc1 | 0 | - | 0 | - | - | -
Cc1sc(-n2c(C)ccc2C)c(C#N)c1C | 79.4µM | 0 | 0 | - | 18.9µM | 0
NC(=O)c1cc[n+](CC(=O)c2ccc(NC(=O)c3ccccc3)cc2)cc1 | ? | ? | 0 | 0 | 24µM | 0
O=C1C2C(c3ccccc3)CC=CC2C(c2cccc(Br)c2)N1Cc1ccccc1 (stereo unspecified) | 0 | - | - | - | - | -
O=C(N/N=C/c1c[nH]c2ccccc12)c1ccccc1Cl | 0 | 0 | 0 | 0 | 0 | 0
CC(C)[C@H]1CN=C2N(CCNC(=O)CCC3CCCCC3)[C@H](Cc3ccc(O)cc3)CN21 | 0 | 0 | 0 | ? | 26.7µM | 0
COc1cccc(CSc2nc3cc4c(cc3cc2C)OCCO4)c1 | 0 | 0 | 0 | 0 | 0 | 0
Cc1cc(C)c2c(=O)n(CC(=O)N3CCC(N4CCCCC4)CC3)sc2n1 | 20µM | ? | 32µM | -81 | 3µM | 0
CC(C)(C)n1nnnc1C(c1cccnc1)N1CCN(C2CCCCC2)CC1 (stereo unspecified) | 0 | 0 | 0 | - | 0 | 0
Cc1ccc(C)c(NC(=O)CSc2nc3nc(-c4cccs4)cc(C(F)(F)F)c3c(=O)[nH]2)c1 | 0 | 0 | 0 | ? | 21µM | 0
COc1cc(/C=C/C(=O)NCCc2ccc(S(N)(=O)=O)cc2)ccc1OCC#N | 0 | 0 | 0 | 0 | 0 | 0
CC[C@H](C)[C@H](NC(=O)[C@H](CO)NC(=O)[C@H](C)NC(=O)[C@H](C)NC(=O)[C@H](CCC(N)=O)NC(=O)[C@H](CCCCN)NC(=O)[C@H](CCCN=C(N)N)NC(=O)[C@@H](N)CS)C(=O)N[C@@H](CCCCN)C(=O)N[C@H](C(=O)N[C@@H](C)C(=O)N[C@H](C(=O)N[C@@H](CO)C(=O)O)C(C)C)C(C)C | ? | - | 0 | - | - | -
O=C(CCl)Nc1sccc1C(=O)c1ccccc1 | 0 | 0 | - | 0 | 0 | 0
C(=C\c1nccc2c1[nH]c1ccccc12)/c1ccccc1 | 0 | ? | 0 | 0 | 0 | 16µM
Cc1ccc(-n2cc(CN3CCNC(=O)CC3)c(-c3cccc(C)c3)n2)cc1 | ? | 0 | 0 | 0 | 16.8µM | 0
CC1C(=O)N(Cc2cn(CCC3OCCO3)nn2)CCS(=O)(=O)N1Cc1ccc(-c2ccc(F)cc2)cc1 (stereo unspecified) | - | - | - | 0 | 5.3µM | -
Oc1ccc2ccccc2c1CNc1ccccc1 | 22.4µM | ? | - | 0 | 3.36µM | 0
O=C(NC1CC1)c1sc2cc([N+](=O)[O-])ccc2c1Cl | 0 | 0 | 0 | 0 | 0 | 0
CCC(C)NC(=O)Cn1c(=O)n(Cc2ccc(C(=O)NCc3ccc(C)cc3)cc2)c(=O)c2ccccc21 (stereo unspecified) | 0 | - | 0 | - | - | -
Cc1cc(NC(=O)COc2ccc3c(C)c(C)c(=O)oc3c2)no1 | - | - | - | 0 | 0 | -
Cc1cccc(N2C(=O)CC(SC(=Nc3ccccc3)Nc3ccccc3)C2=O)c1 (stereo unspecified) | 0 | 0 | 0 | 0 | 0 | 0
O=Nc1ccc(O)c2ncccc12 | 0 | 0 | 0 | 0 | 0 | 0
ONC(=Nc1ccc(Cl)cc1)c1ccc(Cl)cc1 | 0 | 0 | 0 | 0 | 0 | 0
SMILES | VDR inhibitor | Rango complex inh | KAT2A inh | PI5P4Ka inh | PLK1 PBD inh | Rango dissoc inh
Cc1noc(C)c1-c1nccc(N(C)Cc2ccco2)n1 | 44.7µM | - | 0 | - | - | -
O=C(C[n+]1ccccc1)c1ccc(NC(=O)c2ccccc2)cc1 | 0 | ? | 0 | ? | 0 | 0
O=C(O)c1ccccc1-c1ccccc1C(=O)Nc1ccc(F)cc1 | 0 | 0 | 0 | 0 | 0 | 0
CC(NC(=O)OC(C)(C)C)C(=O)Oc1ccc2ccc(=O)oc2c1 (stereo unspecified) | 0 | ? | 0 | 0 | 0 | ?
COc1ccccc1-c1cc(Nc2ccn[nH]2)ncn1 | 45µM | - | ? | - | - | -
COc1ccc2cc1Oc1ccc(cc1)CC1c3cc(c(OC)cc3CCN1C)Oc1c(OC)c(OC)c(OC)c3c1C(C2)N(C)CC3 (stereo unspecified) | 45µM | - | 0 | - | - | -
CC(/C=N/n1c(-c2n[nH]c3c2CCC3)n[nH]c1=S)=C\c1ccco1 | 0 | 0 | 0 | -59 | 0 | 0
Cn1cccc1Cc1nnc(SCC(=O)Nc2ccccc2)n1-c1ccc(F)cc1 | 0 | 0 | 0 | 0 | ? | 0
COc1ccc(Cn2c(C(=O)O)c(CNCCc3cccs3)c3ccc(C)cc32)cc1 | 0 | - | 0 | - | - | -
COc1cc(/C=C2\SC(=S)N(NC(=O)c3ccccc3O)C2=O)ccc1O | ? | ? | 0 | -61.9 | ? | 0
CC(=O)Nc1ccc(Sc2ccccc2C(=O)Nc2ccc(F)cc2)cn1 | 0 | 0 | 0 | 0 | 18.9µM | 0
Cc1cc(O)c(C(=O)/C=C/c2ccccc2O)c(=O)o1 | ? | 0 | 0 | 0 | 21.2µM | 0
CC1(C)Cc2c(C#N)c(SCc3ccccc3)nc(N3CCOCC3)c2CO1 | 0 | 0 | ? | 0 | 0 | 0
O=c1[nH]c(-[n+]2ccccc2)c(/C=N/NC([S-])=Nc2ccccc2)s1 | 0 | ? | 0 | 0 | 0 | 0
CC(=O)Nc1ccc(SCc2c(C)noc2C)cc1 | 0 | 0 | 0 | 0 | 21.2µM | 0
Cc1cc(O)c(C(=O)/C=C/c2cccc([N+](=O)[O-])c2)c(=O)o1 | 0 | 0 | ? | -85.9 | ? | 0
Cc1cc(NC(=O)CCCS(=O)(=O)c2nc(-c3cccs3)cc(C(F)(F)F)n2)no1 | 17.8µM | 0 | 0 | 0 | ? | 0
Cn1c(CNC(=O)CSc2n[nH]c(-c3ccccc3)n2)nc2ccccc21 | 0 | - | 0 | - | - | -
CN(Cc1ccco1)c1ccnc(-c2cccc(C#N)c2)n1 | 35.5µM | - | 0 | - | - | -
O=C(N/N=C/c1cn(Cc2cccc(F)c2)c2ccccc12)c1cc(O)cc(O)c1 | 0 | ? | 0 | -104 | 19µM | 0
Cc1cc(=O)[nH]c(N/N=C/c2ccccn2)n1 | 0 | 0 | 0 | 0 | 0 | 0
O=C(CNC(=O)c1cccs1)N/N=C/c1c[nH]c2ccccc12 | 0 | 0 | 0 | 0 | 18.9µM | 0
